Reference: PubChem BioAssay AID2284147 (EPA ToxCast)
Activity calls are given as the source filed them. How the source made its calls: active means hit-call score of the fitted dose curve at least 0.9, where 1 is the maximum; inactive means score below 0.9.

What follows are compounds tested against human Angiotensin Receptor AT2 Antagonism, AGTR2 (gene 186) (UniProt P50052) (assay: ERF_TW_GPCR_hAGTR2: Eurofins (ERF) G Protein-Coupled Receptor (GPCR) Radioligand Binding LeadHunter Assay for human Angiotensin Receptor AT2 Antagonism).
human Angiotensin Receptor AT2 Antagonism, AGTR2 (gene 186), sequence (P50052 whole entry, looked up): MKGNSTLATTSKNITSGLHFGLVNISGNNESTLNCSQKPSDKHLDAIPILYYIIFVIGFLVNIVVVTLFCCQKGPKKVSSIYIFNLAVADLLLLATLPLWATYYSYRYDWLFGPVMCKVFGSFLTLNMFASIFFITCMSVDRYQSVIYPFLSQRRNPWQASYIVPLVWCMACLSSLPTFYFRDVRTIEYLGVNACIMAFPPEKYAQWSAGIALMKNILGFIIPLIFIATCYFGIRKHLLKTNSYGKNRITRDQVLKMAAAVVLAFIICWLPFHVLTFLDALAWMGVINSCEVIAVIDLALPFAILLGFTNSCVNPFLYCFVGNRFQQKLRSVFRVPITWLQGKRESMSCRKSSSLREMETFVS
Protocol: ERF_TW_GPCR_hAGTR2 is a biochemical, single-readout assay that uses extracted gene-proteins in a cell-free assay. Measurements were taken 3 hour after chemical dosing in a 96-well plate. See AT2 Human Angiotensin GPCR Binding (Agonist Radioligand) Assay, Panlabs.ERF_TW_GPCR_hAGTR2 is an assay component calculated from the ERF_TW_GPCR_hAGTR2 assay. It is designed to measure radioligand binding using a type of binding reporter as detected by scintillation counting with radiometry technology.Data from the assay component ERF_TW_GPCR_hAGTR2 was analyzed at the assay endpoint, ERF_TW_GPCR_hAGTR2, in the positive analysis fitting direction relative to DMSO as the negative control and baseline of activity. Using a type of binding reporter, gain-of-signal activity can be used to understand changes in radioligand binding as they relate to gene AGTR2. To generalize the intended target to other relatable targets, this assay endpoint is annotated to the gpcr intended target family, where the subfamily is angiotensin.
Human recombinant angiotensin AT2 receptors expressed in CHO-K1 cells are used in modified Tris-HCl buffer pH 7.4. A 2.4 ug aliquot is incubated with 0.05 nM [125I] CGP-42112A for 3 hours at 37C. Non-specific binding is estimated in the presence of 10 uM (Sar1, Ile8)-Angiotensin II. Membranes are filtered and washed, the filters are then counted to determine [125I] […]

Q: How did the AC50 turn out when `O=C(/C=C/c1ccc(O)cc1)CC(=O)/C=C/c1ccc(O)cc1` was run?
A: 1.75 µM (active)
